HT1080 IDH1KD tx: qHTS for induction of synthetic lethality in tumor cells producing 2HG: qHTS for the HT-1080-IDH1KD cell line. 360,000 tested, 2% active. HT-1080 IDH1 knockdown viability, ATP luminescence, 48 h. Potency, µM (top dose mostly 46.1 µM), for inactives: at the top dose activity, negative = toxicity, actives largely listed as cytotoxic. AID 686971, 2013;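 further: 0% = DMSO wells and -100% = cell-free medium wells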
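Using the IDH1-knockdown HT-1080 line run in the same batch and compound series as the NT line, viability after 48 h at 37 °C was determined by CellTiter-Glo luminescence and expressed as % activity.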
HT1080NT lethal: qHTS for induction of synthetic lethality in tumor cells producing 2HG: qHTS for the HT-1080-NT fibrosarcoma cell line. 360,000 tested, 1.6% active. Potency, µM (titrated, usually from 46.1 µM), for inactives: top-dose activity, negative = less viability, actives largely listed as cytotoxic. HT-1080-NT fibrosarcoma viability, CellTiter-Glo ATP luminescence, 48 h;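 further: NT is the 2HG producing partner of a matched IDH1 knockdown line; 0% = DMSO-treated cells and -100% = media-only wells without cells; nearly all actives have a fitted effect of over 55% in size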
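Toxicity toward the 2HG-producing NT line was scored as %Activity, normalised to DMSO and no-cell wells, from CellTiter-Glo luminescence after 48 hours' treatment.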
TDP1 cell CPT: qHTS for Inhibitors of human tyrosyl-DNA phosphodiesterase 1 (TDP1): qHTS in cells in presence of CPT; chicken DT40 Tdp1-/-;hTDP1 cells + 20 nM CPT, ATP luminescence, 48 h; Potency, µM (doses to about 46.2 µM), for the others: at the highest dose activity change, negative = growth inhibition, most hits filed as inhibitors; 420,000 tested, 12% active; AID 686979, 2013; further: nearly all actives have a fitted effect of over 55% in size
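Chicken DT40 Tdp1-/- cells stably complemented with human TDP1 were seeded at 400 cells/well in medium containing 20 nM camptothecin, exposed to pin-transferred compounds, and grown at 37 °C for at least 48 hr. Viability was read as ATP luminescence.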
DT40 TDP1 no CPT: qHTS for Inhibitors of human tyrosyl-DNA phosphodiesterase 1 (TDP1): qHTS in cells in absence of CPT; AID 686978, 2013; Potency, µM (doses to about 46.2 µM), inactives show at the highest dose activity change, negative = growth inhibition, most hits filed as inhibitors; DT40 Tdp1-/- hTDP1 cells, no CPT, ATP luminescence, 48 h; 420,000 tested, 15% active; further: nearly all actives have a fitted effect of over 55% in size
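DT40 Tdp1-/-;hTDP1 cells, no CPT (DMSO vehicle only), 400 cells/well; compounds pin-transferred; ≥48 hr, 37 °C; CellTiter-Glo 30 min RT dark, luminescence read.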
KB-V1 MDR tox: qHTS assay for MDR1-selective chemotherapeutics: Primary screen using the drug-selected MDR subline cells KB-V1; KB-V1 MDR cells viability, CellTiter-Glo, 72 h; Potency, µM (series often up to 46.1 µM), actives largely listed as cytotoxic; 400,000 tested, 3.4% active; AID 1347076, 2019; further: nearly all actives have a fitted effect of over 60% in size
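Potencies derive from concentration-effect curves fitted to normalized luminescence (CellTiter-Glo) of KB-V1 cells treated for 72 h at 37 degrees C in phenol-red-free DMEM containing 10% FBS.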
KB-3-1 tox: qHTS assay for MDR1-selective chemotherapeutics: Primary screen using the parental adenocarcinoma cell KB-3-1; Potency, µM (highest dose often 46.1 µM), actives largely listed as cytotoxic; 400,000 tested, 1.4% active; KB-3-1 viability, CellTiter-Glo ATP luminescence, 72 h; further: nearly all actives have a fitted effect of over 60% in size
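Multi-concentration cytotoxicity screen in KB-3-1 cells grown in DMEM lacking phenol red with 10% FBS. After 72 h at 37 °C with compound, ATP-dependent luminescence was recorded.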
* hit, by the source's call; i = inactive; ? = inconclusive; / = no result given; ! = not active in a repeat. Compounds with a hit are over-represented: about 19% of the library has one in this group of screens. The call rests on the fitted dose curve; in most records, active means well fitted curve in the direction sought with a large enough effect; inconclusive means small, poorly fitted or top-dose-only effect, or another doubt; inactive means no such curve, though single readings can be large; an effect the other way counts as inactive or inconclusive. Unless noted, on the % scale 0 is the no-effect control and ±100 the full control effect; potency means the concentration at half of the fitted maximal effect.

SMILES	HT1080 IDH1KD tx	HT1080NT lethal	TDP1 cell CPT	DT40 TDP1 no CPT	KB-V1 MDR tox	KB-3-1 tox
CC(N)c1csc(Nc2nccc(C(F)(F)F)n2)n1 (stereo not given)	-2%	3%	5%	?	i	i
CCCOc1ccc(Oc2nc(NCC(C)C)nc(N(C)C)n2)nn1	/	/	?	13µM*	/	/
CC(C)(CNC(=O)c1cc2c(s1)CCCC2)N1CCOCC1	0%	-4%	8%	-7%	i	i
COc1ccccc1N(C)S(=O)(=O)c1ccc(C(=O)NCC(C)C)cc1	4%	5%	-20%	?	23µM*	i
COc1cccc(NC(=O)Nc2cccs2)c1	1%	0%	?	?	i	i
Cc1ccc(Cn2c(SCC(=O)Nc3cc(C)on3)nc3ccccc3c2=O)cc1	3%	?	?	?	?	i
S=c1[nH]cnc2scc(-c3ccccc3)c12	5%	-1%	?	23µM*	?	i
Cc1nc(C)c(-c2csc(Nc3cccc(O)c3)n2)s1	?	?	?	23µM*	?	i
C=CCn1c(NC(=O)c2ccc(C)cc2)nc2ccccc21	5%	2%	?	?	i	i
Cc1cc(C)cc(N(C(=O)c2csnn2)C(C(=O)NC2CCCC2)c2cccnc2)c1 (stereo not given)	5%	-4%	-10%	-22%	i	i
c1ccc(-c2nc(-c3ccccn3)nc(-c3ccccn3)n2)nc1	?	?	?	15µM*	?	i
O=C(NCc1ccc(F)cc1)c1cc(C2CCCCN2C(=O)c2ccc(Cl)cc2)on1 (stereo not given)	?	?	?	15µM*	i	i
COC(=O)c1cc2oc(C)cc2n1Cc1c(C)cc(C)cc1C	/	/	1%	2%	i	i
Cc1cc(C)c(Cn2c(=O)n(Cc3ccccc3)c(=O)c3c(C)c(C)sc32)c(C)c1	/	/	-19%	-9%	i	i
Cc1cccc(S(=O)(=O)c2cn(Cc3ccccc3)c3cc(N4CCC(C)CC4)c(F)cc3c2=O)c1	/	/	5.8µM*	8.2µM*	/	/
Cc1ccc(S(=O)(=O)N2CCCCC2)cc1NC(=O)C1CCCO1 (stereo not given)	11%	12%	10%	-14%	i	i
Cc1cc(OC(C)C(=O)Nc2ccncc2)ccc1Cl (stereo not given)	-21%	-18%	13µM*	23µM*	?	i
COc1ccc(/C=N/OCC(=O)N2CCCC2)c(OC)c1	17%	7%	1%	-18%	i	i
COC(=O)c1ccccc1NC(=O)c1cc(=O)c2ccc(C)c(C)c2o1	/	/	-15%	-8%	i	?
CSc1ccc(OC2(C)CCN(Cc3ccccc3)C2)cc1 (stereo not given)	-15%	?	?	?	i	i
CCCCCCCCCCCCCCCC(=O)Nc1ccn(C2OC(CO)C(O)C2O)c(=O)n1 (stereo not given)	?	-4%	0.65µM*	0.73µM*	i	?
CCOC(=O)c1ccccc1OC(=O)CS(=O)c1ccccc1[N+](=O)[O-] (stereo not given)	-7%	-13%	?	?	i	i
Cc1ccc(NC2=CC(=O)CC(c3ccc(Cl)cc3)C2)cc1 (stereo not given)	-5%	-5%	?	12µM*	?	i
